# According to PubChem BioAssay (NCATS):
# Inconclusive results are not listed. A number with no mark means an inactive call. The source made the active and inactive calls. The call rests on the fitted dose curve; in most records, active means well fitted inhibition curve with a large enough effect; inconclusive means small, poorly fitted or top-dose-only effect; inactive means flat fitted curve, though single readings scatter.
# System: Zika virus NS2B-NS3 protease
# Assay: Primary screen GU AMC qHTS for Zika virus inhibitors (AID 1347154); further: nearly all actives have a fitted effect of over 70% in size;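 on activity change, negative = inhibition: 0% = no-inhibitor control and -100% = no-enzyme control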
# Conditions: Zika NS2B-NS3 unlinked protease, AMC fluorogenic substrate; series mostly up to 54.1 µM; activity change, negative = inhibition: at the top concentration
# Procedure, shortened: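 Fluorogenic AMC-substrate cleavage by noncovalent NS2B-NS3 protease complex (25 nM, pH 8.0 Tris buffer with Tween 20) followed for 15 minutes at room temperature (~20% conversion). Percent inhibition from ex340/em450 signal change, fitted by 4-parameter Hill equation.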
# Potency means the concentration at half of the fitted maximal effect.
Compound,"activity change, negative = inhibition",Potency
COc1ccc2c(c1OC)C(=O)O[C@H]2[C@@H]1c2cc3c(cc2CCN1C)OCO3,-4.07%,–
C[C@](O)(CS(=O)(=O)c1ccc(F)cc1)C(=O)Nc1ccc(C#N)c(C(F)(F)F)c1,5.15%,–
C[N+]1(CCF)[C@@H]2CC[C@H]1CC(OC(=O)C(O)(c1ccccc1)c1ccccc1)C2 (some centres not stated),0.77%,–
COC(=O)[C@@H](N)CCCN/C(N)=N/[N+](=O)[O-],4.52%,–
CC(C)(C)NCC(O)c1cc(Cl)c(N)c(C(F)(F)F)c1 (configuration not stated),6.22%,–
C[C@@H]1CC2=CC(=O)CC[C@@H]2[C@H]2CC[C@@]3(C)[C@@H](CC[C@]3(C)O)[C@@H]21,-4.05%,–
Nc1ccc([As](=O)(O)O)cc1,-1.72%,–
O=c1[nH]oc2c1CCNC2,–,inactive
c1ccc(CN2CCNCC2)cc1,-4.18% [at 194 µM],–
COc1cc(CC(C)N)cc(OC)c1OC (configuration not stated),4.03% [at 104 µM],–
CCC(CC)(CNC(=O)CCCO)c1cccc(OC)c1,-4.03%,–
COc1cccc(C(=O)CCN[C@@H](C)[C@H](O)c2ccccc2)c1,-3%,–
CC(C)=CC1C(C(=O)OCN2C(=O)C3=C(CCCC3)C2=O)C1(C)C (configuration not stated),-8.82%,–
c1ccc2c(c1)sc1ccccc12,-1.35%,–
CCN[C@@H](C)Cc1ccccc1,3.24% [at 104 µM],–
O=C1c2ccccc2C(=O)C1C(=O)C(c1ccccc1)c1ccccc1,0.91%,–
CN1C(=O)COc2c(C(=O)NC3CN4CCC3CC4)cc(Cl)cc21 (configuration not stated),–,inactive
C[C@@H](N)[C@@H](O)c1ccccc1,-4.99%,–
COc1ccc2c3c1O[C@H]1[C@H](O)CC[C@H]4[C@@H](C2)N(C)CC[C@@]341,3.88% [at 104 µM],–

Compound,"activity change, negative = inhibition",Potency
CN(C)CCc1c[nH]c2cccc(OP(=O)(O)O)c12,3.52% [at 104 µM],–
CCN(CC)CCc1c[nH]c2ccccc12,1.32% [at 194 µM],–
CCC1(c2ccccc2)C(=O)N(COC)C(=O)N(COC)C1=O,5.63%,–
C[C@H](N)C(=O)c1ccccc1,1.33% [at 104 µM],–
C#C[C@]1(O)CC[C@H]2[C@@H]3CCC4=CC(=O)CC[C@]4(C)[C@H]3CC[C@@]21C,1.45%,–
O=[N+]([O-])O[C@H]1CO[C@H]2[C@@H]1OC[C@H]2O[N+](=O)[O-],-0.676%,–
Cc1ncsc1CCCl,–,inactive
CCC1(CC)C(=O)C=CNC1=O,-2.01%,–
Oc1ccc(Cl)cc1,-0.917%,–
CC[N+]1(CC)CCC(OC(=O)C(O)(c2ccccc2)c2ccccc2)C1 (configuration not stated),-1.52%,–
CCN(CC)C(=O)[C@@H]1C=C2c3cccc4[nH]cc(c34)C[C@H]2N(C)C1,–,35.5 µM (active)
O=C1OC(CCN2CCCCC2)OC1(c1ccccc1)c1ccccc1 (configuration not stated),2.61%,–
CC(Cc1ccccc1)N(C)Cc1ccco1 (configuration not stated),-2.79%,–
C[C@]12CC[C@H]3[C@@H](CC[C@@]45O[C@H]4C(O)=C(C#N)C[C@]35C)[C@H]1CC[C@H]2O,-9.87%,–
NNc1ccccc1,-1.21%,–
C=CCC1([C@H](C)CCC)C(=O)NC(=O)NC1=O,0.0325% [at 104 µM],–
O=c1oc2ccccc2c(O)c1Cc1c(O)c2ccccc2oc1=O,-5.81%,–
CC(C)c1c(CN(C)C(C)Cc2ccccc2)n(C)n(-c2ccccc2)c1=O (configuration not stated),-1.15%,–
